# GLP-1R agonist – GLP-1 receptor (human) agonism | P43220 | HEK293 GLP-1R CRE-luciferase, luminescence, 4-6 h; cells express a hypersensitive GLP-1R form | actives 0.007% (n = 380,000) | Potency, µM (top dose mostly 45.6 µM), most hits filed as activators
# KCNH2 WT inh – blocks the wildtype human KCNH2 potassium channel; actives 0.37% (n = 340,000); U2OS, BacMam KCNH2, thallium flux FluxOr; hits give low values; activity change, % at 1.84 µM; Q12809; AID 720551;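 active = maximum activity change below -70%; inconclusive = maximum activity change between -70% and -50%; inactive = maximum activity change above -50%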
#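 U2OS cells transduced with wild-type KCNH2 virus are loaded with FluxOr dye for 45 min, and thallium flux is measured in kinetic reads before and after stimulation buffer. Rate constants are normalized to DMSO controls.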
# KCNH2 3.1 inh – KCNH2 3.1 (human) potassium channel inhibition; U2OS KCNH2 3.1, thallium flux FluxOr; hits give low values; activity change, % (tested at about 1.8 µM); actives 0.95% (n = 340,000); AID 720553;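 active = maximum activity change below -70%; inconclusive = maximum activity change from -70% to -50%; inactive = maximum activity change above -50%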;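 also: thallium influx rate constant from kinetic fluorescence after stimulation buffer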
#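 Normalized rate constant (relative to positive and negative DMSO controls) derived from a 2 min kinetic fluorescence read after stimulation; U2OS cells expressing the 3.1 isoform via virus at 1.77 x 10^8 /mL.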
# HEK293 tox – cytotoxic in the GLP-1 receptor inverse agonist counter-screen | HEK293 cAMP-luciferase reporter cells, luminescence, 24 h | Potency, µM (titrated, usually from 38.3 µM), usual class: inhibitors | actives 0.13% (n = 410,000) | AID 624418;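 also: loss of luciferase light is scored as toxicity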
#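 Step one: seed cells (200 cells/uL, DMEM with 10% Nu serum, 1% pen-strep). Step two: 12-hour incubation at 37 deg C. Step three: pin 23 nL compound, incubate 24 hr. Step four: add luciferase reagent, read luminescence 12 min later.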
# GLS inhibitor – glutaminase GLS (human) inhibition; O94925; GLS enzymatic activity, qHTS titration; Potency, µM (doses to about 45.5 µM), most hits filed as inhibitors; actives 0.21% (n = 410,000); AID 624170
# Target sequence (O94925 whole entry, looked up): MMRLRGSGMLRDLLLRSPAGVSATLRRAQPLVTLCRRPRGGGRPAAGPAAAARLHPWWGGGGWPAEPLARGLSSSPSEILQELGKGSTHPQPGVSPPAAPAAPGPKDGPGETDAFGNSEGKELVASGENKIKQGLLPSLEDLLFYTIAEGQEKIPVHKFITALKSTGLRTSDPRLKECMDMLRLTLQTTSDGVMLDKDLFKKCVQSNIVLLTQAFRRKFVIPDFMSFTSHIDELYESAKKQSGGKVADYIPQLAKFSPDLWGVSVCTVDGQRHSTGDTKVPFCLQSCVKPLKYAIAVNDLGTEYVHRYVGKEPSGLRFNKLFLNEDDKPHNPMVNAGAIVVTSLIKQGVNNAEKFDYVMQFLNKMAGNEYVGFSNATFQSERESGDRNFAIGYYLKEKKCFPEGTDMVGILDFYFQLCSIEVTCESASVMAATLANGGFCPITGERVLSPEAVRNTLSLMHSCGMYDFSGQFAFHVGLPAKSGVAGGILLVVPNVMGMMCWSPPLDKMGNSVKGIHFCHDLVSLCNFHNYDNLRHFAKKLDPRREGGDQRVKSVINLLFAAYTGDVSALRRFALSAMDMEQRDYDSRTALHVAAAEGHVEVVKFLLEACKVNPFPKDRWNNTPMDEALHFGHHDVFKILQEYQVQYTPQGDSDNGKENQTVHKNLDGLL
#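 hKGA in 45 mM KH2PO4 (pH 8.2), 0.02% Tween-20 with compound, then 1mM L-Glutamine (stock as added) plus glutamate oxidase/HRP/Amplex red coupling mix. Fluorescence read initially and after 30 min at RT; signal change reflects glutamate formation.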
# GLP1R inv ag – acts as inverse agonist at human GLP-1 receptor; actives 1.6% (n = 410,000); HEK293 GLP-1R CRE-luciferase, luminescence, 24 h; GLP-1R form is constitutively active; Potency, µM (series often up to 38.3 µM), actives largely listed as inhibitors; also: nearly all actives have a fitted effect of over 55% in size
#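 Stable HEK293 clone (constitutively active GLP-1R + cAMP-response luciferase); 200 cells/uL plated, 12 h pre-culture, compound 24 hr, 37 deg C/5% CO2; detection reagent 12 min RT; luminescence.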
# A number is an active result; - = inactive; ? = inconclusive; . = no result given; [ ] = dose if it differs, or a comment. Sampled rows, rich in hits. Any-hit rate of the full collection: about 2.8%. Unless noted, calls follow the shape of the dose curve; as a rule, active = well fitted curve in the direction sought with a large enough effect; inconclusive = small, poorly fitted or top-dose-only effect, or another doubt; inactive = no such curve, though single readings can be large; an effect the other way counts as inactive or inconclusive.
SMILES,GLP-1R agonist,KCNH2 WT inh,KCNH2 3.1 inh,HEK293 tox,GLS inhibitor,GLP1R inv ag
CCC(C(=O)NCc1ccco1)N(C(=O)CNS(=O)(=O)c1ccccc1)C1CCCCC1 (configuration not stated),-,-,-,-,-,-
CN(C)c1nccc(N(Cc2ccccc2)Cc2ccccc2)c1C#N,-,-,-,-,-,11µM
COc1ccccc1Nc1nc(N)nc(CCl)n1,-,-,-,?,-,-
CCOc1ccc(NC(=O)Cn2c(=O)n(CCC(=O)NCCc3ccccc3)c(=O)c3ccccc32)cc1,-,.,.,-,-,-
CCC1(c2ccccc2)NC(=O)N(CC(=O)NCc2ccc(OC)cc2)C1=O (configuration not stated),?,-,-,-,-,-
Cc1cc(-c2ccc(C)c(S(=O)(=O)N(Cc3cccs3)C(C)C)c2)on1,.,.,.,-,-,13µM
Nc1c(C(=O)NC2CC2)sc2nc3c(c(-c4ccco4)c12)CC/C3=C/c1ccco1,-,-,-,-,1.8µM,-
CCN(Cc1nc2cc(Cl)ccc2c(=O)[nH]1)C(=O)COc1ccccc1Cc1ccccc1,-,-,-,?,-,?
Cc1cc(C)c(CN2CCCC(CNC(=O)c3ccc(F)cc3)C2)c(-n2cccn2)c1 (configuration not stated),-,-85,-111,-,-,-
CCOC(=O)c1[nH]c2ccc(F)cc2c1NC(=O)CN1CCN(C/C=C/c2ccccc2)CC1,-,-90,?,?,-,?
Cc1ccc(Nc2nc(-c3cccs3)cs2)nc1,-,-,-,-,-,3.55µM
Cc1[nH]n(-c2ccccc2)c(=O)c1N=Nc1ccc(F)cc1,-,-,-79,-,-,-
Cc1cccc(C)c1N1CCN(C(=O)c2ccc3c(c2)OCO3)CC1,-,-,.,-,-,10µM
Oc1ccccc1C1SC(c2ccccc2O)SC(c2ccccc2O)S1 (configuration not stated),-,-,-,?,-,1.1µM
Cc1ccc(NC(=O)c2cnc3sc(N4CCOCC4)nn3c2=O)cc1N(C)C,.,.,.,-,-,-
COc1ccccc1N1CCN(Cc2nc(N)nc(Nc3ccc(C)c(Cl)c3)n2)CC1,-,-,-106,-,-,2.2µM
CCOC(=O)c1c(Nc2ccc(C)cc2)nnc(-c2ccccc2)c1-c1ccccc1,-,.,.,-,-,11µM
COc1cccc(C(=O)NCC(=O)OCc2cc(=O)n3nc(C)sc3n2)c1,.,.,.,-,-,-
CC(=O)c1sc(NC(=O)CCS(=O)(=O)c2ccc(C)cc2)nc1C,-,-,-,10µM,-,?
CCc1cccc(C)c1NC(=O)C(CC)Sc1nc2ccncc2[nH]1 (configuration not stated),.,.,.,-,-,-
CC(C)Cn1cnc2c1c(=O)[nH]c(=O)n2Cc1ccccc1,-,-,-82.3,-,-,-
CC(Cc1cccs1)NC(=O)Nc1cccc(Cl)c1 (configuration not stated),-,-,-,-,-,11.2µM
O=C(COC(=O)COc1cccc(Br)c1)Nc1c(Cl)cccc1Cl,-,-189,-,-,-,-
COc1ccc(NC(=O)c2coc(=O)c3ccccc23)cc1OC,.,.,.,-,-,-
CN/N=C(\Cc1nc2ccccc2[nH]1)c1ccc([N+](=O)[O-])cc1,-,?,-75,-,-,-
SMILES,GLP-1R agonist,KCNH2 WT inh,KCNH2 3.1 inh,HEK293 tox,GLS inhibitor,GLP1R inv ag
CSc1cccc(NC(=O)CSc2ccc(C)cc2)c1,-,-,-,-,-,-
Cn1c(N)nc2nc[nH]c2c1=S,-,-,-,-,-,-
COc1cc(/C=N/NC(=O)CCN2CCN(C(c3ccccc3)c3ccccc3)CC2)ccc1O,-,-,-106,-,-,?
CCCC(=O)NC(c1ccccc1)c1ccc2cccnc2c1O (configuration not stated),-,-262,-,?,-,?
CC(C)(C)c1ccc(C(=O)NC(=S)N2CCCC2)cc1,-,-,-,-,-,-
CCCCN(C)C(=O)C1CCC(CNS(=O)(=O)c2ccc(Cl)cc2)CC1 (configuration not stated),.,.,.,-,-,?
CC(C)CCNC(=S)NC1CCCC1,-,-,-,-,-,-
O=C(O)/C=C/c1ccc2c(-c3ccccc3)onc2c1,-,-126,-,-,-,-
COc1ccc(-c2nc3sc(CCNC(=O)c4cc(OC)c(OC)c(OC)c4)c(C)n3n2)cc1,-,.,.,-,-,-
O=C(CSc1nc2ccccc2s1)N1c2ccccc2Sc2ccc(Cl)cc21,-,-,-,-,-,-
CCN(C(=O)c1ccc(C)c(Br)c1)c1ccccc1,-,-,.,-,-,10µM
COc1ccc(CN2CCN(Cc3cc4ccccc4o3)CC2CCO)cc1C (configuration not stated),-,-,-71,-,-,?
CSc1nc(N)nc2c1ncn2CC(=O)NCC1CCCO1 (configuration not stated),-,-,-,-,-,-
O=C(NNC(=O)C1[C@H]2CCCC[C@@H]12)NC1CCCCC1 (some centres not stated),-,.,-75.7,-,-,-
CC(C)CCNC(=O)C(c1ccco1)N(Cc1ccc(F)cc1)C(=O)c1snc(C(N)=O)c1N (configuration not stated),-,-,-,-,-,3.5µM
Cc1nc(N2CCN(c3ccccn3)CC2)c2c(C)c(C(=O)Nc3c(F)cc(F)cc3Br)sc2n1,-,-,-95.1,-,-,4.47µM
O=C(c1sc2cc([N+](=O)[O-])ccc2c1Cl)N1CCOCC1,-,-96.6,-,-,-,-
O=C(NCCc1nc2ccccc2[nH]1)/C(=C/c1ccc2c(c1)OCO2)NC(=O)c1ccc(Cl)cc1Cl,-,-165,-107,-,-,?
C[C@@]12CCC[C@H]1[C@@H]1CC[C@H]3C[C@@H](O)CC[C@]3(C)[C@H]1CC2,-,.,.,.,-,.
CCOC(=O)N1CCC2CC1c1cc(-c3cccc(OC)c3)ccc12 (configuration not stated),-,-116,-,-,-,?
CCN(C(=O)C(=O)Nc1ccc2nc3n(c(=O)c2c1)CCCCC3)c1ccc(F)cc1,.,.,.,-,-,-
CCCCn1c(N)c(N(CCOC)C(=O)c2sc3cc(F)ccc3c2Cl)c(=O)[nH]c1=O,-,-,-,-,-,-
CCOC(=O)CNC(=O)COc1coc(CN2CCN(Cc3ccccc3)CC2)cc1=O,-,-,-,-,-,-
